OPRM1-OPRD1 ag = agonists of OPRM1-OPRD1 heterodimerization, primary screen, cell-based, luminescence | Mu-type opioid receptor (Homo sapiens) + Delta-type opioid receptor (Homo sapiens), … | cells | activation, % at 9.3 µM | 0.3% of 340,000 active | AID 504326, 2011; in the data active means activation above about 18%
Target sequence (P35372 whole entry, looked up): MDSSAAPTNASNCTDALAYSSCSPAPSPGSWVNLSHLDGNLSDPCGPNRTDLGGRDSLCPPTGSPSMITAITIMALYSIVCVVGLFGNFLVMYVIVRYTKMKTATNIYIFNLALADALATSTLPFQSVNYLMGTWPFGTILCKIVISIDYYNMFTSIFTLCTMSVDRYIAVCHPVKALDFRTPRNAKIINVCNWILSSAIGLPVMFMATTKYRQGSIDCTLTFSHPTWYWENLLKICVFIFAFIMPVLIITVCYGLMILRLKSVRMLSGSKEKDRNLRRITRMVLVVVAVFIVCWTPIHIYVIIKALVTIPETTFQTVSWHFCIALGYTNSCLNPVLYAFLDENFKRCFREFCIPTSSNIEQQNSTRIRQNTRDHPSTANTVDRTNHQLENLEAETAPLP
Target sequence (P41143 whole entry, looked up): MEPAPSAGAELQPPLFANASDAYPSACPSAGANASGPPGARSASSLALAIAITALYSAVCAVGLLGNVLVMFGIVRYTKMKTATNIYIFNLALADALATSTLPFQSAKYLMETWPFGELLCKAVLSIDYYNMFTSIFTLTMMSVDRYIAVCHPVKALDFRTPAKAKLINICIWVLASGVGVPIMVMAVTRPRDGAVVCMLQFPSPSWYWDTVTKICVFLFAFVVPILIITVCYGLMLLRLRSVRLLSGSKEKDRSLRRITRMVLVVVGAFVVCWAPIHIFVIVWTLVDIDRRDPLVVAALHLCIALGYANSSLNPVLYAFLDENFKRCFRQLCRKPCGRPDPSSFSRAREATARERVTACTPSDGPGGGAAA
HTR5A ag ctr = HTR5A agonists in luminescence cell assay, primary screen, counter-screen for OPRM1-OPRD1 heterodimer agonist project, full-deck HTS; 5-hydroxytryptamine receptor 5A (Homo sapiens), P47898; cell-based; activation, % at 9.3 µM; 0.61% of 340,000 active; AID 504692, 2011; in the data active means activation mostly above about 9.5%, no sharp cut-off; inactive means mostly below about 7.6%
HTR5A inv ctr = HTR5A inverse agonists in luminescence cell assay, primary screen, counter-screen for OPRM1-OPRD1 heterodimer inverse agonist project, full-deck HTS; 5-hydroxytryptamine receptor 5A (Homo sapiens), P47898; HTR5A cell line, inverse agonism; inhibition, % at 9.3 µM; 0.083% of 340,000 active; in the data active means inhibition mostly above about 23%, no sharp cut-off; inactive means mostly below about 18%
MOR-DOR inv ag = inverse agonists of MOR-DOR heterodimerization, primary screen, cell-based, luminescence. inhibition, % at 9.3 µM. 0.21% of 340,000 active. cell-based MOR-DOR heterodimer luminescence, inverse agonism; in the data active means inhibition above about 22%, passing the limit was not always enough
PvdQ acylase = P. aeruginosa PvdQ acylase inhibitors, primary screen, biochemical, fluorescence, plate reader and imaging, single point | PvdQ acylase [Pseudomonas aeruginosa LESB58] | purified PvdQ acylase | inhibition, % at 10 µM | 0.063% of 340,000 active | AID 488965, 2010; in the data active means inhibition above about 30%, passing the limit was not always enough
CR mimetic SO = reduction of superoxide in aged yeast, primary screen, HTS | superoxide response (% of plate mean), % at 10 µM | AID 2690, 2010 | 0.18% of 330,000 active | S. cerevisiae aged cells, superoxide DHE fluorescence; stronger effect = lower value;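 active means superoxide response under a set limit, about three screen SD below normal, cut at about 65% in these data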;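 further: yeast aged for seven days with compound at 30 °C before DHE staining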
MOR-DOR inv conf = inverse agonists of MOR-DOR heterodimerization, confirmation, cell-based, luminescence; shares compounds with MOR-DOR inv ag; cells expressing OPRM1/OPRD1 heterodimer; inhibition, % at 9.3 µM; 20% of 580 active; in the data active means inhibition above about 32%
HTR5A inv count = HTR5A inverse agonists, counter-screen for OPRM1-OPRD1 inverse agonist project, cell-based, luminescence; inhibition, % at 9.3 µM; 580 tested, under 10 active; AID 504914, 2011; HTR5A-expressing cells, inverse agonism; shares compounds with MOR-DOR inv ag; call rule not given here
Each line names hits and unclear results; the compound was inactive in the other large screens (follow-up assays come after a bar, where shown). Sampled rows, rich in hits. Any-hit rate of the full collection: about 1.3%.

Cc1ccc(C(=O)CNc2ccc(C)cc2C)cc1	MOR-DOR inv ag 26 | MOR-DOR inv conf inactive | HTR5A inv count inactive
CC1(C)C(c2ccccc2)=NC(c2ccc(Br)cc2)N1O (stereo unspecified)	MOR-DOR inv ag 46 | MOR-DOR inv conf inactive | HTR5A inv count inactive
CN1CCN(c2nc3ccccc3nc2C(C#N)S(=O)(=O)c2ccccc2)CC1 (stereo unspecified)	none (no result: OPRM1-OPRD1 ag, HTR5A ag ctr, HTR5A inv ctr, MOR-DOR inv ag, PvdQ acylase)
CCOC(=O)c1c(C)nc2ccccc2c1-c1ccccc1	none
O=C(NCCc1nc2ccccc2[nH]1)c1ccc(Cl)c([N+](=O)[O-])c1	none
CC(C)(C)c1ccc(NNC(=O)C2CCC2)cc1	MOR-DOR inv ag 34.4 | MOR-DOR inv conf inactive | HTR5A inv count inactive
CCOC(=O)c1cc(-c2ccccc2C)n(CC2CC(c3cccc([N+](=O)[O-])c3)=NO2)n1 (stereo unspecified)	none
COc1ccccc1OCCCN1C(=O)C(=O)c2cccc(C)c21	MOR-DOR inv ag 40.7 | MOR-DOR inv conf 56.1 | HTR5A inv count inactive
Cc1ccccc1OCCN1C(=O)C(=O)c2cccc(C)c21	MOR-DOR inv ag 58.0 | MOR-DOR inv conf inactive | HTR5A inv count inactive
Cc1cc(N2CCN(C)CC2)nc2ccc(NC(=S)N3CCCCC3)cc12	none (no result: CR mimetic SO)
Cc1ccc(-c2cc3c(nn2)-c2ccccc2C3=O)cc1	MOR-DOR inv ag 99 | MOR-DOR inv conf inactive | HTR5A inv count inactive
FC(F)(F)c1cnc(NNC(=S)Nc2ccccc2Cl)c(Cl)c1	MOR-DOR inv ag 43.2 | MOR-DOR inv conf 44.0 | HTR5A inv count inactive
COC(=O)[C@@H](Cc1ccccc1)NC(=O)NCCc1ccc(OC)c(OC)c1	none
CC(C(=O)NC1C=CS(=O)(=O)C1)N1C(=O)/C(=C\c2ccccc2)SC1=S (stereo unspecified)	none
COc1cc(C(=O)OCC(=O)c2ccc(S(=O)(=O)N3CCCCC3)cc2)cc(OC)c1OC	none
O=C1c2ccccc2-c2nnc(-c3ccc(F)cc3)cc21	MOR-DOR inv ag 81 | MOR-DOR inv conf inactive | HTR5A inv count inactive
Cc1ccc(S(=O)(=O)N2CCN(C(=O)COC(=O)CCOc3ccc(C(C)(C)C)cc3)CC2)cc1	none
NC(=O)CC(NC(=O)Cc1cccc2ccccc12)c1ccc(N2CCC(N3CCCC3)CC2)c([N+](=O)[O-])c1 (stereo unspecified)	none
CC(=O)Nc1cccc(C(=O)OCC(=O)c2ccc(S(=O)(=O)N3CCCCC3)cc2)c1	MOR-DOR inv ag 47 | MOR-DOR inv conf 49 | HTR5A inv count inactive
COc1cc(C(C)=O)ccc1OCc1cn(CC(=O)c2ccc(O)cc2)nn1	MOR-DOR inv ag 32 (no result: CR mimetic SO) | MOR-DOR inv conf inactive | HTR5A inv count inactive
O=C1Cc2cccc3cccc1c23	MOR-DOR inv ag 29.7 | MOR-DOR inv conf inactive | HTR5A inv count inactive
COc1ccc2nc(NN=C(C)c3ccccn3)cc(C)c2c1	MOR-DOR inv ag 38.8 (no result: CR mimetic SO) | MOR-DOR inv conf inactive | HTR5A inv count inactive
CCN(c1ccc(OC)cc1)S(=O)(=O)c1cc(-c2cc(C)no2)ccc1C(C)C	none
CC(C)(C)c1ccc(OCC(=O)NNC(=S)NC(=O)c2ccccc2[N+](=O)[O-])c(Br)c1	MOR-DOR inv ag 32.5 | MOR-DOR inv conf inactive | HTR5A inv count inactive
CNS(=O)(=O)c1cccc(C(=O)OCC(=O)c2cc3ccccc3o2)c1	HTR5A inv ctr 37, MOR-DOR inv ag 77 | MOR-DOR inv conf inactive | HTR5A inv count inactive
CCCCC(=O)NC(=S)Nc1ccccc1C(=O)Nc1ccccc1	MOR-DOR inv ag 30 | MOR-DOR inv conf inactive | HTR5A inv count inactive
COCc1cc(CN2CCCC(C(=O)Nc3cccc(-n4cnnn4)c3)C2)ccc1OC (stereo unspecified)	none
O=C(C[N+]1(CC#Cc2ccccc2)CCOCC1)c1ccc(Cl)cc1	MOR-DOR inv ag 33.5 | MOR-DOR inv conf inactive | HTR5A inv count inactive
COc1ccc(N=C2C(=O)Nc3ccccc32)cc1	MOR-DOR inv ag 50 | MOR-DOR inv conf inactive | HTR5A inv count inactive
CC(=O)NC(=S)Nc1ccccc1C(=O)Nc1ccccc1	MOR-DOR inv ag 27 | MOR-DOR inv conf inactive | HTR5A inv count inactive
Cc1ccc(-c2nc(SCC(=O)Nc3cc(C)on3)c3c(=O)n(C)c(=O)n(C)c3n2)cc1	none
N#Cc1ccccc1OCC(=O)NNC(=O)CNC(=O)c1ccc(Br)o1	none
CCOC(=O)c1sc2nc(C)nc(SC(C)C(=O)N(C)c3ccccc3)c2c1C (stereo unspecified)	none
Cc1ccc(S(=O)(=O)N(CCC(=O)N2CCOCC2)c2ccccc2)cc1	none (no result: CR mimetic SO)
CCOc1ccc(NC(=O)N2CCc3ccccc3C2)cc1	none
CNS(=O)(=O)c1cccc(C(=O)OCC(=O)c2ccc(S(=O)(=O)N3CCCCC3)cc2)c1	MOR-DOR inv ag 53 | MOR-DOR inv conf inactive | HTR5A inv count inactive
CCN(CC)CC(=O)c1ccc(-c2ccccc2)cc1	MOR-DOR inv ag 54.2 | MOR-DOR inv conf inactive | HTR5A inv count inactive
Cc1cccc(NC2=C/C(=N/S(=O)(=O)c3cccs3)c3ccccc3C2=O)c1	none
Cc1cc(C)c(C#N)c(SCC(=O)c2ccccc2)n1	none
COC(=O)c1ccc(NC(=S)NC(=O)c2cccnc2)cc1	MOR-DOR inv ag 28 | MOR-DOR inv conf inactive | HTR5A inv count inactive
O=C(NN1CCOCC1)c1cccc(Cl)c1	none
Cc1cccc2c1N(CCOc1ccccc1Cl)C(=O)C2=O	MOR-DOR inv ag 34.5 | MOR-DOR inv conf inactive | HTR5A inv count inactive
Cc1ccc(S(=O)(=O)N=Nc2c(O)[nH]c3ccccc23)cc1C	MOR-DOR inv ag 47.2 | MOR-DOR inv conf inactive | HTR5A inv count inactive
CCOC(=O)C(OC(=O)c1sc(=S)n(C)c1C)C(C)=O (stereo unspecified)	MOR-DOR inv ag 39.4 | MOR-DOR inv conf inactive | HTR5A inv count inactive
Cc1cc(C)nc(NS(=O)(=O)c2ccc(NC(=O)c3ccc(S(=O)(=O)N(C)C)cc3)cc2)n1	none
ON(Cc1c(F)cccc1Cl)Cc1c(F)cccc1Cl	MOR-DOR inv ag 35.1 | MOR-DOR inv conf 70.1 | HTR5A inv count inactive
COCCN(C(=O)CCC(=O)Nc1cccnc1)C(C(=O)NC1CCCCC1)c1ccccc1 (stereo unspecified)	MOR-DOR inv ag 36 | MOR-DOR inv conf inactive | HTR5A inv count inactive
CC(C)(C)c1cc(Cl)c(O)c(NC(=S)NC(=O)c2cccnc2)c1	MOR-DOR inv ag 47 | MOR-DOR inv conf inactive | HTR5A inv count inactive
CS(=O)(=O)c1ccc2nc(NC(=O)c3ccc(NS(=O)(=O)c4cccc([N+](=O)[O-])c4)cc3)sc2c1	none
CN(c1ccccc1C(=O)Nc1ccc(S(=O)(=O)N2CCOCC2)cc1)S(=O)(=O)c1ccccc1	MOR-DOR inv ag 33.2 | MOR-DOR inv conf inactive | HTR5A inv count inactive
CCC1Nc2ncnc(N3CCCCC3)c2N(Cc2ccc(Br)cc2)C1=O (stereo unspecified)	none
COC(=O)c1cc(C(=O)OCC(=O)N2CCCCC2)cc([N+](=O)[O-])c1	none
Cc1ccccc1-c1cc2c(nn1)-c1ccccc1C2=O	none
CCOC(=O)/C(=C\c1ccccc1)C(=O)c1cc(C(C)=O)c(Nc2ccccc2)s1	none

Bioassay records as filed in PubChem.
